# Data as given in PubChem BioAssay (NCATS).
# Records with an inconclusive call do not appear. Active and inactive are the calls of the source. Calls follow the shape of the dose curve; as a rule, active = well fitted curve in the direction sought with a large enough effect in the signal ratio, with a control signal flat (not every such curve was filed as active); inconclusive = small, poorly fitted or top-dose-only effect, or a change in a side signal; inactive = no such curve, though single readings can be large or run the other way; the % refers to the signal ratio.
# Test: qHTS Assay for Identification of Small Molecule Inducers of Hypoxia Response (AID 2120); also: 0% is about no effect
# Settings: hypoxia response reporter cells, beta-lactamase ratio readout; series mostly up to 104 µM; activation: at the top concentration
# Text: NIH Chemical Genomics Center [NCGC]
# NIH Molecular Libraries Screening Centers Network [MLSCN]
# National Institutes of Environmental Health Sciences [NIEHS]
# National Toxicology Program [NTP]
# Hypoxia-inducible factor-1 (HIF-1) is the major hypoxia-regulated transcription factor that controls cellular responses to low oxygen concentration. HIF-1 is composed of two subunits: hypoxia responsive HIF-1a and constitutively expressed HIF-1b, which is also known as aryl hydrocarbon receptor nuclear translocator. During hypoxic conditions, HIF-1a heterodimerizes with HIF-1b and translocates into the nucleus where the HIF-1 complex binds to the hypoxia-response element (HRE) and activates expression of target genes such as VEGF (vascular endothelial growth factor). The HIF-1 pathway is essential to normal growth and development, and is involved in the pathophysiology of cancer, inflammation, and ischemia.
# Using a beta-lactamase reporter-gene under control of the hypoxia response element, a cell-based assay [CellSensor(TM) HRE-bla ME-180 developed by Invitrogen Corp.] was used to measure hypoxia-induced signaling. Library compounds were measured for their ability to induce the reporter gene activity. Compounds were screened in a titration series in 1536-well format. The inducers were identified based on the AC50 values derived from the screening data.
# NCGC Assay Protocol Summary
# 2500 cells/5uL in Opti-MEM medium containing 0.5% dialyzed FBS, 0.1 mM NEAA, 1 mM sodium pyruvate and 10 mM HEPES was dispensed into 1536-well plates and cells were cultured at 37 degrees Celsius for 4-5 hours and then 23 nL of compounds or DMSO were delivered to each well using a pin tool. The plates were incubated at 37 degrees Celsius for 17 hours. 1 uL of CCF4-dye mixture was added to each well. After incubated at room temperature for 2.5 hours the plates were measured on an EnVision plate reader at Excitation 405nm, Emission1=460nm and Emission 2=530nm. The %Activity was determined from the ratio of 460nm/530nm.
row,Structure (SMILES),activation
1,CCOc1cc(C=O)ccc1O,-0.0093% (inactive)
2,CC(C)COC(=O)c1ccccc1C(=O)OCC(C)C,-0.141% (inactive)
3,Oc1c(Cl)c(Cl)c(Cl)c(Cl)c1Cl,5.17% (inactive)
4,CCOC(=O)c1ccccc1N,0.0046% (inactive)
5,CC(=O)/C=C/c1ccccc1,0.274% (inactive)
6,Cc1ccccc1O,0.524% (inactive)
7,COC(=O)c1ccccc1C(=O)OC,0.575% (inactive)
8,COC1=CC(=O)OC(CCc2ccc3c(c2)OCO3)C1 (stereo unspecified),2.91% (inactive)
9,Oc1ccccc1Cl,1.18% (inactive)
10,O=Cc1ccccc1,-0.195% (inactive)
11,c1ccc(Nc2ccc3ccccc3c2)cc1,1.76% (inactive)
